Data taken from PubChem BioAssay AID623901 (Broad Institute, 2012).
“And” between values parts separate entries of the source, which are not always exact repeats. Identical values can stand only once. In all, about 340,000 compounds went through this assay and about 470 (0.14%) were called active. This excerpt belongs to a sample that is enriched for actives. A number with no mark means an inactive call.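 Rule for the calls: active = mean activation of 30% or more, with every replicate also reaching 30%; inconclusive = mean activation of 30% or more but some replicate falls short; inactive = the rest.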

Assay: small molecules raising miR-122 sensor signal – cell-based, Huh7 psiCHECK-miR122, Renilla luciferase, single point, primary screen (AID 623901);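 note: 0% = median of neutral control wells and 100% = median of positive control wells; higher luciferase signal means stronger suppression of miR-122 activity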
Details: 48 h, at 12.5 µM, stronger effect = higher value

Row | Compound | activation
1 | CCCOC(=O)c1[nH]c2c(c1C)C(=O)CC(c1cccs1)C2 (configuration not stated) | -94%
2 | COc1ccc(NS(=O)(=O)c2ccc(NC(=O)C(C)(C(F)(F)F)C(F)(F)F)cc2)nn1 | 35.7% (active)
3 | O=C(NCCCn1ccnc1)c1cc(-c2ccccc2)on1 | -98.4%
4 | COCC#Cc1cnc2c(c1)C(=O)N([C@@H](C)CO)C[C@@H](C)[C@@H](CN(C)C(=O)Nc1ccc(OC)cc1)O2 | -2.9%
5 | C[C@@H]1CN([C@H](C)CO)C(=O)c2cc(-c3ccc(F)cc3)cnc2O[C@@H]1CN(C)Cc1ccc(C(=O)O)cc1 | -8.09%
6 | C[C@@H]1CN([C@H](C)CO)C(=O)c2cc(C#CCN(C)C)cnc2O[C@H]1CN(C)C(=O)Cc1ccncc1 | 2.45%
7 | C/C=C/c1ccc2c(c1)O[C@H](CN(C)C(=O)c1ccc3c(c1)OCO3)[C@@H](C)CN([C@H](C)CO)S2(=O)=O | -10.3%
8 | COc1ccccc1NC(=O)N(C)C[C@@H]1Oc2ncc(C#CCC(C)C)cc2C(=O)N([C@@H](C)CO)C[C@@H]1C | 3.82%
9 | CC(C)NC(=O)N(C)C[C@@H]1Oc2ncc(C3=CCCCC3)cc2C(=O)N([C@H](C)CO)C[C@@H]1C | 5.61%
10 | C[C@@H](O)C#Cc1ccc2c(c1)O[C@@H](CN(C)C)[C@@H](C)CN([C@@H](C)CO)S2(=O)=O | -3.26%
11 | C[C@H](O)C#Cc1ccc2c(c1)O[C@H](CN(C)C)[C@@H](C)CN([C@H](C)CO)S2(=O)=O | 4.16%
12 | C[C@@H]1CN([C@H](C)CO)C(=O)c2cc(-c3cccc(F)c3)cnc2O[C@H]1CN(C)C(=O)Nc1ccccc1F | -3.89%
13 | CCCC(=O)Nc1ccc2c(c1)C(=O)N(C)C[C@H](OC)[C@@H](C)CN[C@H](C)CO2 | 1.08%
14 | Cc1ccccc1-c1cnc2c(c1)C(=O)N([C@H](C)CO)C[C@H](C)[C@@H](CN(C)C(=O)c1ccccc1)O2 | 2.61%
15 | C[C@@H](O)C#Cc1cnc2c(c1)C(=O)N([C@@H](C)CO)C[C@H](C)[C@H](CN(C)Cc1cncnc1)O2 | 3.47%
16 | C[C@@H]1CN([C@@H](C)CO)S(=O)(=O)c2ccc(-c3ccncc3)cc2O[C@@H]1CN(C)C(=O)Nc1ccc(F)cc1 | -17.3%
17 | CCc1ccc(-c2cc(C)no2)cc1S(=O)(=O)NCCc1ccc(S(N)(=O)=O)cc1 | -124%
18 | COc1cccc(-c2ccc3c(c2)O[C@H](CN(C)C(=O)C2CCOCC2)[C@H](C)CN([C@H](C)CO)S3(=O)=O)c1 | 40.8% (active)
19 | COc1cccc(S(=O)(=O)N(C)C[C@@H]2Oc3cc(C4=CCCCC4)ccc3S(=O)(=O)N([C@H](C)CO)C[C@H]2C)c1 | 36.2% (active)
20 | OCC(O)C1OCOC(C(O)CO)C1O (configuration not stated) | -93%
21 | C[C@@H]1CN([C@@H](C)CO)C(=O)c2cc(/C=C/c3ccccc3)cnc2O[C@H]1CN(C)C(=O)C1CCC1 | 2.31%
22 | C[C@@H]1CN([C@H](C)CO)S(=O)(=O)c2ccc(-c3cncnc3)cc2O[C@@H]1CN(C)Cc1ccccn1 | 5.28%
23 | CCOc1ccccc1N1CCN(C(=O)c2ccc3[nH]c(C)c(C)c3c2)CC1 | -100%
24 | COc1ccc(NS(=O)(=O)c2ccc(NC(=S)NC(=O)CC(C)C)cc2)cc1 | -161%
25 | CC(C)c1cc(C(=O)O)n[nH]1 | -143%
26 | CCC(=O)N(C)C[C@@H]1Oc2cc(C#C[C@H](C)O)ccc2S(=O)(=O)N([C@H](C)CO)C[C@@H]1C | 5.93%

Row | Compound | activation
27 | CCC(=O)N1C[C@@H](C)[C@@H](OC)CN(C)C(=O)c2ccc(NC(=O)C3CCCCC3)cc2OC[C@@H]1C | 0.432%
28 | Cn1cnc([N+](=O)[O-])c1Sc1ccccc1 | -217%
29 | Cn1c(NC(=O)c2ccco2)c(-c2ccccc2Cl)c(=O)c2ccccc21 | 66.3% (active)
30 | C[C@H](CO)N1C[C@H](C)[C@H](CN(C)C(=O)Nc2cccc3ccccc23)Oc2ncc(C#Cc3ccccc3)cc2C1=O | 8.08%
31 | C[C@H]1CN([C@@H](C)CO)C(=O)c2cc(C3=CCCCC3)cnc2O[C@@H]1CN(C)C(=O)Cc1ccccc1 | -4.91% and -1.39%
32 | CCCNC(=O)N(C)C[C@@H]1Oc2ncc(C#CC(C)C)cc2C(=O)N([C@H](C)CO)C[C@H]1C | 10.4%
33 | C[C@H](CO)N1C[C@H](C)[C@@H](CN(C)Cc2cncnc2)Oc2cc(-c3ccccc3)ccc2S1(=O)=O | -27.5%
34 | O=C(Nc1cc(S(=O)(=O)Nc2ccc(Cl)cc2)ccc1O)c1ccc(F)cc1F | -118%
35 | CCCN(C)C[C@H]1Oc2ncc(-c3ccccc3OC)cc2C(=O)N([C@H](C)CO)C[C@@H]1C | 6.19%
36 | CCOc1ccc(Br)cc1S(=O)(=O)Nc1cccc(S(=O)(=O)N(CC)CC)c1 | -110%
37 | C/C=C/c1ccc2c(c1)O[C@@H](CN(C)C(=O)Cc1ccccn1)[C@@H](C)CN([C@H](C)CO)S2(=O)=O | -0.361%
38 | O=C(Cc1ccccc1)N1C[C@@H]2[C@H](c3ccccc31)[C@@H](CO)N2C(=O)Nc1ccc(F)cc1 | -92.3%
39 | C/C=C/c1ccc2c(c1)O[C@@H](CN(C)S(C)(=O)=O)[C@@H](C)CN([C@H](C)CO)S2(=O)=O | 3.54%
40 | C/C=C/c1ccc2c(c1)O[C@H](CN(C)Cc1ccccc1)[C@H](C)CN([C@@H](C)CO)S2(=O)=O | -0.63%
41 | C[C@H](CO)N1C[C@H](C)[C@@H](CN(C)C(=O)C2CC2)Oc2ncc(C#CC(C)(C)O)cc2C1=O | 1.07%
42 | COc1ccc(C#Cc2cnc3c(c2)C(=O)N([C@H](C)CO)C[C@H](C)[C@H](CN(C)S(=O)(=O)c2ccc(F)cc2)O3)cc1OC | 8.05%
43 | CCCN(C)C[C@H]1Oc2ncc(-c3ccccc3OC)cc2C(=O)N([C@H](C)CO)C[C@H]1C | -2.24%
44 | C[C@H]1CN([C@@H](C)CO)C(=O)c2cc(C#CC3(O)CCCC3)cnc2O[C@@H]1CN(C)C(=O)Cc1ccccc1 | 0.596%
45 | COc1ccc(OCCCC(=O)NCCc2ccccc2)cc1 | -223%
46 | CC(C)C#Cc1ccc2c(c1)O[C@@H](CN(C)C(=O)NC(C)C)[C@H](C)CN([C@H](C)CO)S2(=O)=O | -66.1%
47 | C[C@@H]1CN([C@@H](C)CO)S(=O)(=O)c2ccc(C#Cc3ccc(F)cc3)cc2O[C@H]1CN(C)S(C)(=O)=O | 0.672%
48 | C[C@@H]1CN([C@H](C)CO)S(=O)(=O)c2ccc(C#CCN(C)C)cc2O[C@@H]1CN(C)C(=O)CN(C)C | 5.44%
49 | C[C@@H]1CN([C@H](C)CO)C(=O)c2cc(C#Cc3ccccn3)cnc2O[C@H]1CN(C)CC1CCOCC1 | -7.38%
50 | C/C=C/c1ccc2c(c1)O[C@H](CN(C)C(=O)Cc1ccccn1)[C@H](C)CN([C@H](C)CO)S2(=O)=O | -4.41%
51 | C=CCNC(=O)c1ccccc1NC(=O)c1ccc(Cl)c(S(=O)(=O)Nc2cccc(C)c2C)c1 | -155%
52 | CCC(=O)N(C)C[C@H]1Oc2ncc(C#Cc3cccnc3)cc2C(=O)N([C@H](C)CO)C[C@H]1C | 6.77%
